Compound activity from PubChem.
MIN6 prolif: inducers of MIN6 beta-cell proliferation, primary screen, ATP luminescence, uHTS | MIN6 cells proliferation, ATPlite luminescence, 48 h; cells starved in 0.2% serum; 100% = growth in 10% serum | proliferation, % at 10 µM | 330,000 tested, 0.29% active | AID 2380, 2010;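 active = compounds whose signal lies at least 3.5 SD above the mean of all wells on their plate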
V-ATPase pH: regulators of yeast V-ATPase proton pumping, primary screen, pHLuorin cytosolic pH fluorescence | S. cerevisiae | response, % at 10 µM | 350,000 tested, 0.37% active | AID 504577, 2011; in the data active = response mostly above about 7.3%, no sharp cut-off; inactive = mostly below about 5.4%; also: actives read high
CR mimetic SO: reduction of superoxide in aged yeast, primary screen, HTS; S. cerevisiae aged cells, superoxide DHE fluorescence; active compounds read low; superoxide response (% of plate mean), % at 10 µM; 330,000 tested, 0.18% active; AID 2690, 2010;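 active = superoxide response under a set limit, about three screen SD below normal, cut at about 65% in these data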;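 also: yeast aged for seven days with compound at 30 °C before DHE staining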
HSV replic up: enhancers of HSV replication in host cells, fold increase, host cell viability | AID 1956, 2009 | HSV replication augmentation in cells | maximum fold increase | 220,000 tested, 0.005% active; in the data active = maximum fold increase above about 1.5; tested in PC3 cells
Cardio protect: cardioprotection against H2O2-induced cell death, primary screen, uHTS, H9c2 cells, ATPLite luminescence; H9c2 cardiomyocytes, H2O2 injury protection, 2 h; protection from H2O2 cell death, % at 20 µM; 360,000 tested, 0.63% active; AID 588492, 2011;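 active = compounds giving at least 50% protection of heart cells from peroxide-induced death in the single-dose screen, raw or plate-pattern-corrected value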
pCIP destab: p/CIP-EGFP fusion destabilizers, primary screen, fluorescence, F442A cells. 16 h. decrease of EGFP signal, % at 10 µM. 290,000 tested, 0.01% active. AID 1984, 2009. Q05BA5;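 active = EGFP signal decrease of at least 30% at 10 µM or well 3 SD below plate mean, unless failing retest; inactive = the rest, including hits failing retest or dose response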
Target sequence (Q05BA5 1-1403): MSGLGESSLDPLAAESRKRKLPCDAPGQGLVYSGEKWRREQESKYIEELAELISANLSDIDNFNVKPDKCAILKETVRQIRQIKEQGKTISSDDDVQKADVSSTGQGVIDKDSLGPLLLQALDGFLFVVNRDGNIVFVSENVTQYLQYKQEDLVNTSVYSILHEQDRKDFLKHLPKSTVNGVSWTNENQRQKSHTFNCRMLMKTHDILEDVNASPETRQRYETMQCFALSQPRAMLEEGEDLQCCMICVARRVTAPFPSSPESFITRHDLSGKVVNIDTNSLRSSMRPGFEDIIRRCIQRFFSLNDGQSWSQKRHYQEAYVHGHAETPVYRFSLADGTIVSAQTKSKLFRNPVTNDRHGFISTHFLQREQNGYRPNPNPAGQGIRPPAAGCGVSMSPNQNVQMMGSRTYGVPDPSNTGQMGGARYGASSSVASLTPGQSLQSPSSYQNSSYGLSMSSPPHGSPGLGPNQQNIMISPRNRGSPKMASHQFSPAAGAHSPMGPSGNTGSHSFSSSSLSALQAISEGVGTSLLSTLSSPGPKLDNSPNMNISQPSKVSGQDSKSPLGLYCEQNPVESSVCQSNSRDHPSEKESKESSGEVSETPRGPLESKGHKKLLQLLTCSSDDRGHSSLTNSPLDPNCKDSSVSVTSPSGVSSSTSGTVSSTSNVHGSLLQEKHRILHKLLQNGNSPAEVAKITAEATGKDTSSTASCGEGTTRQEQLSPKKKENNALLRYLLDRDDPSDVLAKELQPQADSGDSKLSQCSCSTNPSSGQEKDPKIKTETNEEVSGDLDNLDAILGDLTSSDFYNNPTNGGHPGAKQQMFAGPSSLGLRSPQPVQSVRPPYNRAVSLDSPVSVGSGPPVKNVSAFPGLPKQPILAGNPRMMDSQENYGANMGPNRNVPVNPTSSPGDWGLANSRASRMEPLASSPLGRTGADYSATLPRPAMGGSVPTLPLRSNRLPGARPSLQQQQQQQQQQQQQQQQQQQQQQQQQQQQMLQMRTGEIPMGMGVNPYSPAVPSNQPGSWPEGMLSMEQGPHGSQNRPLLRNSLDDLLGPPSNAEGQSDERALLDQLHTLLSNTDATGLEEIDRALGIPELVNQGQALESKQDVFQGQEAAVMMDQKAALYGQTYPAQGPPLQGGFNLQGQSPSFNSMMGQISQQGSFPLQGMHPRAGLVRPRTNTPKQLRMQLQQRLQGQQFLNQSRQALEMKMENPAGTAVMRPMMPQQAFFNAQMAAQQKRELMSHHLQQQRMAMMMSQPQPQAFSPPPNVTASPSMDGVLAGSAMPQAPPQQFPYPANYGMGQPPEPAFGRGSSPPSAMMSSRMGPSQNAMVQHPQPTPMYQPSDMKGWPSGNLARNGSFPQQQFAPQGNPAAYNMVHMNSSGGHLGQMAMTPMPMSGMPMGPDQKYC
Each line names hits and unclear results; the compound was inactive in the other large screens. Sampled rows, rich in hits. Any-hit rate of the full collection: about 1.4%.

Oc1c(Br)cc(Br)cc1C=Nc1cccnc1	Cardio protect 51.7 (no result: HSV replic up)
COc1ccc(C(=O)CSc2nnc(-c3cc(C)cc(C)c3)o2)cc1	none
COc1cc2c(cc1OC)C(COc1ccc3c(C)cc(=O)oc3c1)N(C(=O)c1ccco1)CC2 (configuration not stated)	Cardio protect 57.6
CCSc1ncc(CO)c(N)n1	none
COC(=O)c1ccccc1NC(=O)CSCC(=O)Nc1ccc(F)cc1	none
C=CCn1c(SCc2csc(-c3ccc(Cl)cc3)n2)nnc1-c1ccccc1OC	none
O=C1/C(=C/c2ccc(O)c(O)c2)SC(=S)N1Nc1ccccc1	none (no result: MIN6 prolif, CR mimetic SO, HSV replic up)
C=CCN1/C(=C(\C#N)C2=NS(=O)(=O)c3ccccc32)N(C)c2ccccc21	V-ATPase pH 24.1
O=C(N/N=C/c1cc(Br)cc(Br)c1O)c1cccc(S(=O)(=O)N2CCOCC2)c1	Cardio protect 50.2
O=C(COC(=O)/C=C/c1ccccc1Cl)NC1CC1	none (no result: MIN6 prolif, CR mimetic SO, HSV replic up, pCIP destab)
Nc1nc(CN2CCN(c3ccccc3F)CC2)nc(Nc2ccc3c(c2)OCCO3)n1	V-ATPase pH 16
CCOC(=O)C1=C(C)NC(C)=C(C(=O)OCC)C1C(=O)OCC(=O)NC1CCCCC1	Cardio protect 83.3 (no result: HSV replic up, pCIP destab)
COc1ccc(CCNC(=O)CSc2ccc3ccccc3c2)cc1OC	none
O=C(C(=O)N(Cc1ccccc1)Cc1ccccc1)c1c(-c2ccccc2)[nH]c2ccccc12	Cardio protect 86.5 (no result: MIN6 prolif, CR mimetic SO, HSV replic up, pCIP destab)
CCc1ccc(N2CC(C(=O)Nc3ccc(S(=O)(=O)N4CCOCC4)cc3)CC2=O)cc1 (configuration not stated)	none (no result: HSV replic up, pCIP destab)
O=C(/C=C/c1cccc([N+](=O)[O-])c1)c1ccc([N+](=O)[O-])o1	V-ATPase pH 177.2 (no result: MIN6 prolif, HSV replic up, pCIP destab)
Cc1ccc(S(=O)(=O)N2CCN(C(=O)CSc3nc4ccccc4c(=O)[nH]3)CC2)c(C)c1	none
Brc1ccc(-c2ccc(/C=N/Nc3nc(N4CCOCC4)nc(N4CCOCC4)n3)o2)cc1	Cardio protect 94.9
CC(NC(=O)COC(=O)CCc1nc2ccccc2c(=O)[nH]1)c1ccccc1 (configuration not stated)	none
CC(OC(=O)Cc1n[nH]c(=O)c2ccccc12)C(=O)Nc1ccc(F)cc1 (configuration not stated)	Cardio protect 59.2 (no result: HSV replic up, pCIP destab)
COC(=O)c1cc(NC(=O)Nc2cc(OC)ccc2OC)cc(C(=O)OC)c1	Cardio protect 53.5
CN(c1ccc(OCC(=O)Nc2ccc(S(N)(=O)=O)cc2)cc1)S(=O)(=O)c1ccc(F)cc1	none (no result: MIN6 prolif, CR mimetic SO, HSV replic up, pCIP destab)
CC(=O)Nc1ccc(C2=NNC(=Nc3cccc(S(=O)(=O)N(C)C)c3)SC2)cc1	V-ATPase pH 7.9
Nc1cc(N)cc(C(=O)OCC(=O)Nc2cc(S(=O)(=O)N3CCCCC3)ccc2Cl)c1	none
O=C(NNC(=O)C(c1ccccc1)c1ccccc1)c1ccccn1	Cardio protect 50.6
CCOC(=O)Cc1csc(NC(=O)NC2(C(F)(F)F)Oc3ccccc3O2)n1	Cardio protect 50
Cc1c(OCc2ccc([N+](=O)[O-])cc2)ccc2c3c(c(=O)oc12)CCC3	MIN6 prolif 0.0
Fc1ccc(N/N=C/C=C/c2ccccc2)c(F)c1	none
COc1ccc(-c2cc(C(=O)NC(C)c3ccccn3)c3ccccc3n2)cc1OC (configuration not stated)	Cardio protect 54.8 (no result: HSV replic up, pCIP destab)
COc1ccc(OC)c(NC(=O)Nc2ccc3[nH]ccc3c2)c1	none (no result: HSV replic up, pCIP destab)
C/C(=N\Nc1nc(C)cc(-c2ccccc2)n1)c1ccc(C)o1	Cardio protect 48
COc1ccc(OCC(=O)N2CCC(n3nccc3NC(=O)C3CC3)CC2)cc1	none (no result: HSV replic up)
Cc1cc(C(=O)N/N=C/c2cc(Br)cc(Br)c2OC(=O)c2ccccc2)n[nH]1	none (no result: V-ATPase pH, Cardio protect)
CC(=O)Nc1cccc(C(=O)OCC(=O)NC(=O)NC2CCCC2)c1	none (no result: MIN6 prolif, CR mimetic SO, HSV replic up, pCIP destab)
COc1cc(CC(=O)OCC(=O)c2ccc(F)cc2)cc(OC)c1OC	none (no result: HSV replic up, pCIP destab)
CCOC(=O)COc1ccc2c3c(c(=O)oc2c1)CCCC3	Cardio protect 55 (no result: HSV replic up)
COc1ccc(OC)c(Nc2nc(N)c([N+](=O)[O-])c(N3CCOCC3)n2)c1	Cardio protect 52.5 (no result: HSV replic up)
O=C(CBr)N1CCc2ccccc2C(c2ccccc2)C1 (configuration not stated)	none
Cc1cccc(NC(=O)c2nc[nH]c2C(=O)NCc2ccccc2)c1	none (no result: HSV replic up, pCIP destab)
COc1ccccc1/C(C)=N/Oc1cc(N)cc([N+](=O)[O-])c1	none (no result: HSV replic up, pCIP destab)
CN1CCc2c(sc(NC(=O)c3ccc(C(=O)c4ccccc4)cc3)c2C(N)=O)C1	none (no result: HSV replic up)
O=C(N/N=C\c1cc(Cl)ccc1O)c1ccc(S(=O)(=O)N2CCCCC2)cc1	Cardio protect 62.8
COc1ccc(CNC(=O)c2ccc(Cn3nc(C)c([N+](=O)[O-])c3C)o2)cc1	Cardio protect 87
COc1cc(-c2nnc(-c3ccc(N4CCOCC4)cc3)o2)cc(OC)c1OC	Cardio protect 53
NS(=O)(=O)c1ccc(NC(=O)c2cc(Cl)sc2Cl)cc1	none (no result: HSV replic up)
O=C(C1CCCN(S(=O)(=O)c2ccc(F)cc2)C1)N1CCCCCC1 (configuration not stated)	none (no result: HSV replic up)
Cc1ccccc1OCC(=O)N/N=C/c1cc2ccccc2nc1Cl	none
CN(CC(=O)Nc1ccc2c(c1)OCCO2)Cc1nc2ccccc2c(=O)[nH]1	none (no result: HSV replic up, pCIP destab)
Cc1cc(C)c2ccc(NN)nc2c1O	Cardio protect 79.0
O=C(N/N=C/c1cccc([N+](=O)[O-])c1O)C(O)(c1ccccc1)c1ccccc1	Cardio protect 63.1 (no result: HSV replic up)
Cc1ccc(C(=O)OCC(=O)NCc2cccs2)cc1C	none
CCOC(=O)c1c(C)nc2sc3c(=O)n(-c4ccc(C(C)=O)cc4)cnc3c2c1-c1ccc(OC)cc1	Cardio protect 68
O=c1c2ccccc2nc(/C=C/c2cc(Br)ccc2O)n1CCCO	Cardio protect 50 (no result: HSV replic up)
CC(=O)C1=NN(c2ccccc2)C(c2ccc3c(c2)OCO3)N1c1ccc(N2CCOCC2)cc1 (configuration not stated)	none
CC(OC(=O)CCc1nc2ccccc2c(=O)[nH]1)C(=O)NC1CCCC1 (configuration not stated)	Cardio protect 54.9
Cc1cccc2sc(NNC(=O)c3ccc(S(=O)(=O)N4CCCC(C)C4)cc3)nc12 (configuration not stated)	V-ATPase pH 10 (no result: MIN6 prolif, HSV replic up)
Cc1cc(C)n2nc(SCC(=O)c3c(N)n(CC(C)C)c(=O)n(C)c3=O)nc2n1	V-ATPase pH 17
O=C(CCc1nc2ccccc2c(=O)[nH]1)N1CCN(S(=O)(=O)c2cccc(F)c2)CC1	Cardio protect 52.2 (no result: HSV replic up)
Cc1ccc(-c2n[nH]c(=O)c3ccccc23)cc1S(=O)(=O)N(C)CCO	none
COc1ccc2c(c1OC)C(=O)N1c3ccccc3C(=O)N(c3ccccc3)C21 (configuration not stated)	Cardio protect 54
Cc1nnc(C)n1/N=C/c1cc(Br)ccc1O	Cardio protect 65.8
Oc1ccc(Cl)cc1C=Nc1ccc(Br)cc1	Cardio protect 50.0
CCOC(=O)C1(C)CCN1C(=O)c1oc2ccccc2c1C (configuration not stated)	none (no result: MIN6 prolif, V-ATPase pH, CR mimetic SO, HSV replic up, pCIP destab)
